Data taken from PubChem BioAssay (EPA / NIEHS).
Results filed as inconclusive are left out. Calls of active or inactive are those of the source. Rule for the calls: active = hit-call score of the fitted dose curve at least 0.9, where 1 is the maximum; inconclusive = response in the unintended direction; inactive = score below 0.9.

Target: human Peroxisome Proliferator-activated Receptor alpha (PPARa), PPARA (gene 5465) (UniProt Q07869)
Experiment: NVS_NR_hPPARa: NovaScreen (NVS) Nuclear Receptor Binding Assay for human Peroxisome Proliferator-activated Receptor alpha (PPARa) (AID 2283359);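 note: activity means loss of TR-FRET signal versus DMSO baseline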
Outline: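 One-hour incubation, cell-free extracted protein, TR-FRET binding readout; signal loss vs DMSO scored. Screen: 25 uM duplicates, confirmatory dose series for actives.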

human Peroxisome Proliferator-activated Receptor alpha (PPARa), PPARA (gene 5465), sequence (Q07869 whole entry, looked up): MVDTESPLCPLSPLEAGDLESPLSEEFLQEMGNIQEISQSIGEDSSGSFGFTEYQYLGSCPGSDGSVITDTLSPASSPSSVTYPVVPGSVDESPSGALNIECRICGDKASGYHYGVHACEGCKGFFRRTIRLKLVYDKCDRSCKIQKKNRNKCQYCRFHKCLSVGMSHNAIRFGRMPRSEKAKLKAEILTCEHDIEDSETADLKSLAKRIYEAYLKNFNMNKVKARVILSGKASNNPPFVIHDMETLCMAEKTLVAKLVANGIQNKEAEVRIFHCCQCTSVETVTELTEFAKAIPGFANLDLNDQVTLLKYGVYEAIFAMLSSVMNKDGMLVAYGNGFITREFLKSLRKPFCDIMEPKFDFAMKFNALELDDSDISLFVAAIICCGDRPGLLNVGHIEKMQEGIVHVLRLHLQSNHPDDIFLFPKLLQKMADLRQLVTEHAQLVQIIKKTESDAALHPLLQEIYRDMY

Row | Structure (SMILES) | AC50 | outcome
1 | NC(=NCCCCCCN=C(N)/N=C(\N)Nc1ccc(Cl)cc1)/N=C(\N)Nc1ccc(Cl)cc1 | 0.178 µM (active) | 
2 | CCCCc1ccc2ccccc2c1S(=O)(=O)O |  | inactive
3 | CCCCC(CC)C(=O)O (stereo not drawn) |  | inactive
4 | NCCN |  | inactive
5 | CCCCCCCCCCCC | 7.45 µM (active) | 

Target: PGR (gene 5241) (UniProt P06401)
Sequence (P06401 whole entry, looked up): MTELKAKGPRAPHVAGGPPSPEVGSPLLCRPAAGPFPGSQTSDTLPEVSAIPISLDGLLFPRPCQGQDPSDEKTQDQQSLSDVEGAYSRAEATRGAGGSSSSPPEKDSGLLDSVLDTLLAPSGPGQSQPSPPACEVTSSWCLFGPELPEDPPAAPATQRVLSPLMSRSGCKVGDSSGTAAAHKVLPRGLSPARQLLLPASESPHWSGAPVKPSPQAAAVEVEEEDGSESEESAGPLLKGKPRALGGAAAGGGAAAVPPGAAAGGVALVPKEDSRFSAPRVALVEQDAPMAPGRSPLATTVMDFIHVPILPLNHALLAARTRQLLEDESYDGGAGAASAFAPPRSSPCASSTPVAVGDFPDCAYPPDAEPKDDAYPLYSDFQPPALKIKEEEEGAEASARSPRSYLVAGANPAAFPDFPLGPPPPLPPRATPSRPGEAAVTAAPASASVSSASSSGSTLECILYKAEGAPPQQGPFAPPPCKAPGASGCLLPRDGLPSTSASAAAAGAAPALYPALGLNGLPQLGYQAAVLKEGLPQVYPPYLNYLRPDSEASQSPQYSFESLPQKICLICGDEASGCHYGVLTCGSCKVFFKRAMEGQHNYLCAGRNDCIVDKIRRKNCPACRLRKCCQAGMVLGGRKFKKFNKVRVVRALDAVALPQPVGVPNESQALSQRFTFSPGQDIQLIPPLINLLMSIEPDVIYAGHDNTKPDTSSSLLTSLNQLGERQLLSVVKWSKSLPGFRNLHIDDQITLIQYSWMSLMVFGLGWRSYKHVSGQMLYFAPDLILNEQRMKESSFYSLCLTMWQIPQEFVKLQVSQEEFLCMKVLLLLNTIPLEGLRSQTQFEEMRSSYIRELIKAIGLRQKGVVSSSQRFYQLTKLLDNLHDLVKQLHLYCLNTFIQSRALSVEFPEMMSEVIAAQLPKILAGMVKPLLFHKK
Experiment: NVS_NR_hPR: NovaScreen (NVS) Nuclear Receptor Binding Assay for human Progestron Receptor (PR) (AID 2283360);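 note: active means loss of bound radioligand signal versus DMSO baseline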
Outline: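 Cell-free radioligand binding using receptor protein extracted from T47D cells, read by scintillation counting 18 hours after dosing. Loss of signal relative to DMSO baseline indicates displacement; primary screen single concentration 25 uM in duplicate, actives followed in concentration series.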

Row | Structure (SMILES) | outcome | AC50
6 | CCCCCCCCCCCCCCC | inactive | 
7 | C[C@]12CC[C@@H]3c4ccc(O)cc4CC[C@H]3[C@@H]1C[C@@H](O)[C@@H]2O |  | 35.4 µM (active)
8 | c1cc[nH]c1 | inactive | 
9 | CN(Cc1cnc2nc(N)nc(N)c2n1)c1ccc(C(=O)N[C@@H](CCC(=O)O)C(=O)O)cc1 | inactive | 
10 | Clc1ccc(Nc2nnc(Cc3ccncc3)c3ccccc23)cc1 | inactive | 

Target: human Thyroid Receptor Alpha (TRa), THRA (gene 7067) (UniProt P10827)
Sequence (P10827 whole entry, looked up): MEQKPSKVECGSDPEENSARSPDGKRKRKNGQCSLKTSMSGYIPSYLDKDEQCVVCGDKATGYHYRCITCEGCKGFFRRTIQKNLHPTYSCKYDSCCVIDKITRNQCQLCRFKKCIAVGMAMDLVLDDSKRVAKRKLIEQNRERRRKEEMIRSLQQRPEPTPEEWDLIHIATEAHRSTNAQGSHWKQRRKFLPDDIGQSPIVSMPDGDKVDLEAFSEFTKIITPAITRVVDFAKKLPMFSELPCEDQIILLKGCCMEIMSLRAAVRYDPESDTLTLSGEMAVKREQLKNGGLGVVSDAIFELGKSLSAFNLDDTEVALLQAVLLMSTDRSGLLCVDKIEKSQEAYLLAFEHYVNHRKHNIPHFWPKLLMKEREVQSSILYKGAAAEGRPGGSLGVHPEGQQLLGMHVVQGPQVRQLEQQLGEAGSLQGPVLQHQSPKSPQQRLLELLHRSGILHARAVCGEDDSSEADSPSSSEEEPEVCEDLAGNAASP
Experiment: NVS_NR_hTRa_Antagonist: NovaScreen (NVS) Nuclear Receptor Binding Assay for human Thyroid Receptor Alpha Antagonism (TRa) (AID 2283362);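 note: activity is loss of signal relative to DMSO baseline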
Outline: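 In this biochemical format, receptor protein is dosed with chemical and read after 1 hour via AlphaLISA. Decreases from the DMSO baseline indicate antagonist activity; screening used 25 uM in duplicate before concentration-response confirmation.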

Row | Structure (SMILES) | AC50 | outcome
11 | O=C(O)c1cccc(C(=O)O)n1 | 28.1 µM (active) | 
12 | c1cnc2c(c1)ccc1cccnc12 | 0.241 µM (active) | 
13 | Cc1[nH]nc2c1N=C(c1ccccc1Cl)c1cc([N+](=O)[O-])ccc1N2 |  | inactive
14 | CCCCC=O |  | inactive
15 | Cc1cc(C(=C2C=CC(=Nc3ccc(S(=O)(=O)O)cc3)C=C2)c2ccc(Nc3ccc(S(=O)(=O)O)cc3)cc2)cc(S(=O)(=O)O)c1N |  | inactive

Target: Glucocorticoid receptor (Homo sapiens) (UniProt P04150)
Sequence (P04150 whole entry, looked up): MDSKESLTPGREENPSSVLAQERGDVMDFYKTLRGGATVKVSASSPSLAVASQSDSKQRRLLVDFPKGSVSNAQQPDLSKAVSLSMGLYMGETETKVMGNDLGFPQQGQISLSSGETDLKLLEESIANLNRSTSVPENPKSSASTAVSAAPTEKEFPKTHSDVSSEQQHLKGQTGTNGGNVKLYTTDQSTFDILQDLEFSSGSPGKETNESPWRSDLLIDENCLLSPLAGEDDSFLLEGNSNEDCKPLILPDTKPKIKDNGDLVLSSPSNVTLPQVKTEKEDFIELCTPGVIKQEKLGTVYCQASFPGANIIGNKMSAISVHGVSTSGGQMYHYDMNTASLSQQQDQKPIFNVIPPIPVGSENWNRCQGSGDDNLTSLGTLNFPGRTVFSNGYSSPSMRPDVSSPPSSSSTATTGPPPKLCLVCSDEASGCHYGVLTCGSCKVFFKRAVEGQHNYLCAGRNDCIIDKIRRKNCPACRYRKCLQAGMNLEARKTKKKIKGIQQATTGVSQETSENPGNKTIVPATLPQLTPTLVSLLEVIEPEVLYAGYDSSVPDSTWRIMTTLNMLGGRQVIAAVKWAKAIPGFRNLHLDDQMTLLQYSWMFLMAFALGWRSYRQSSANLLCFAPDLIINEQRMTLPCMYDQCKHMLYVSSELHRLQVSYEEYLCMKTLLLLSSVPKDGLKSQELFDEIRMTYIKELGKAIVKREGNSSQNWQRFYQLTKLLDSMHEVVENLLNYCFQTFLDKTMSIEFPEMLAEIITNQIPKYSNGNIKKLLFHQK
Experiment: NVS_NR_hGR: NovaScreen (NVS) Nuclear Receptor Binding Assay for human Glucocorticoid Receptor (GR) (AID 2283363);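 for AC50: activity is loss of specific radioligand binding signal relative to DMSO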
Outline: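 Single-readout cell-free binding: radioligand plus extracted receptor, 16-hour dosing, filter radiodetection; 25 uM duplicate primary, concentration series secondary.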

Row | Structure (SMILES) | AC50 | outcome
16 | NC(=NCCCCCCN=C(N)/N=C(\N)Nc1ccc(Cl)cc1)/N=C(\N)Nc1ccc(Cl)cc1 | 3.08 µM (active) | 
17 | CCCCc1ccc2ccccc2c1S(=O)(=O)O | 7.95 µM (active) | 
18 | CCC(=O)O | 0.202 µM (active) | 
19 | C[C@]12CC[C@@H]3c4ccc(O)cc4CC[C@H]3[C@@H]1C[C@@H](O)[C@@H]2O |  | inactive
20 | Cc1cc(C(=C2C=CC(=Nc3ccc(S(=O)(=O)O)cc3)C=C2)c2ccc(Nc3ccc(S(=O)(=O)O)cc3)cc2)cc(S(=O)(=O)O)c1N | 1.32 µM (active) | 
21 | C=CC(=C)CC/C=C(\C)CCC=C(C)C |  | inactive
22 | CCCCCCCCCCCCOC(=O)c1cc(O)c(O)c(O)c1 | 12.7 µM (active) | 
23 | CC1=NN(c2ccccc2)C(=O)C1 | 45.7 µM (active) | 
24 | CCCCCCCCCCCC | 0.703 µM (active) | 

Target: Nuclear receptor subfamily 1 group I member 2 (Homo sapiens) (UniProt O75469)
Sequence (O75469 whole entry, looked up): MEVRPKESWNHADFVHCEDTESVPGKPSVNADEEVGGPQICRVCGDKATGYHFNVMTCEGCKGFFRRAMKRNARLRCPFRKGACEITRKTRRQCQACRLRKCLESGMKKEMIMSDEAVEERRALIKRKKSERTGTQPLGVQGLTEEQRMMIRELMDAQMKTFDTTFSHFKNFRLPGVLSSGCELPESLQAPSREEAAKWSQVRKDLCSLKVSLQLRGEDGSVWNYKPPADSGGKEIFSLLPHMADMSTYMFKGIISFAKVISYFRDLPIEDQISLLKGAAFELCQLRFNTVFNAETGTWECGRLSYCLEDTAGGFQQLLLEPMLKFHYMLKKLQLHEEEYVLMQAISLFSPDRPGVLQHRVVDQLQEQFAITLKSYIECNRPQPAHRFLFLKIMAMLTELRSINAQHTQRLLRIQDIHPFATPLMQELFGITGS
Experiment: NVS_NR_hPXR: NovaScreen (NVS) Nuclear Receptor Binding Assay for human Pregnane X Receptor (PXR) (AID 2283365);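 note: a drop in FRET signal versus DMSO baseline means the compound binds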
Outline: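 Read-out: TR-FRET, human PXR, 2 h post-dosing, cell-free. Loss of signal vs DMSO taken as binding activity; 25 uM primary, concentration series secondary.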

Row | Structure (SMILES) | outcome | AC50
25 | NC(=NCCCCCCN=C(N)/N=C(\N)Nc1ccc(Cl)cc1)/N=C(\N)Nc1ccc(Cl)cc1 | inactive | 
26 | CCCCc1ccc2ccccc2c1S(=O)(=O)O |  | 4.06 µM (active)
27 | O=C1NS(=O)(=O)c2ccccc21 | inactive | 
28 | CCCCCC(C)OC(=O)COc1ccc(Cl)c2cccnc12 (stereo not drawn) | inactive | 
29 | CCCCCCCCCCCC(=O)O | inactive | 
30 | Cc1ccc(S(=O)(=O)O)cc1 | inactive | 
31 | Cc1cc(C(=C2C=CC(=Nc3ccc(S(=O)(=O)O)cc3)C=C2)c2ccc(Nc3ccc(S(=O)(=O)O)cc3)cc2)cc(S(=O)(=O)O)c1N |  | 0.574 µM (active)
32 | CCCCCCCCCC=CCC1CC(=O)OC1=O (stereo not drawn) | inactive | 
33 | CCCCCCCCCCCC |  | 2.03 µM (active)
